Screens as filed in PubChem.
hcDAF12 agonist: activators of H. contortus DAF-12 nuclear receptor; activation, % at 6.8 µM; 370,000 tested, 1.4% active; HEK293 hcDAF-12 lit1-tk-luc reporter, luminescence; 0% DMSO, 100% Δ7-dafachronic acid;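 active means activation above the mean of all tested compounds plus 3 SD, cut at about 5.5% in these data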
ssDAF12 agonist: activators of S. stercoralis DAF-12 nuclear receptor; activation, % at 6.8 µM; HEK293 ssDAF-12/GRIP1 lit1-tk-luc reporter, luminescence; % of 3 µM dafachronic acid response; AID 652126; 370,000 tested, 1% active;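 active means activation above the mean over all tested compounds plus 3 SD, cut at about 0.9% in these data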
DAX1 inh-1: DAX1 (NR0B1) inhibition, primary screen | inhibition, % at 6.8 µM | HEK293T StAR-luciferase reporter, SF-1/DAX-1 repression relief | 370,000 tested, 1.1% active;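 active means inhibition above the mean over all tested compounds plus 3 SD, cut at about 3.6% in these data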;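 further: higher inhibition means more luminescence from relief of DAX-1 repression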
DAX1 inh-2: inhibits human nuclear receptor DAX1 | 340,000 tested, 0.99% active | inhibition, % at 6.75 µM | HEK293 Gal4-DAX1 luciferase reporter, luminescence | P51843;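 active means inhibition above the mean over all tested compounds plus 3 SD, cut at about 4.2% in these data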;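 further: inhibition shows as a rise in luminescence from relieved DAX1 repression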
Target sequence (P51843 207-470 limits assumed): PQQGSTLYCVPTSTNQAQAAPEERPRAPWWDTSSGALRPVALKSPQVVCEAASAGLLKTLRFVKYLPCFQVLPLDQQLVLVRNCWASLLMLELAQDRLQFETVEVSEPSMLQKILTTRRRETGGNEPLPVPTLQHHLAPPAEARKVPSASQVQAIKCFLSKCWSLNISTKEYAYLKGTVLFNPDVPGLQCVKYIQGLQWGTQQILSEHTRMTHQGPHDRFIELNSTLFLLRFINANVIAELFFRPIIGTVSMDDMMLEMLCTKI
hgDAF12 agonist: hgDAF-12 agonism, primary luciferase screen | HEK293 GAL4-hgDAF12 UAS-luciferase reporter, agonist luminescence; normalized to butyrate control | 370,000 tested, 1.8% active | activation, % at 6.8 µM | AID 687014;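 active means activation above a cutoff set at the mean of all screened compounds plus 3 SD, cut at about 10% in these data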
LXR ag: activates human LXR-beta, counter-screen for hcDAF-12 agonists; 3,400 tested, under 10 active; shares compounds with hcDAF12 agonist; AID 743027; HEK293 Gal4-LXR tk-luc reporter, luminescence, 24 h; normalized: DMSO 0%, positive control 100%; activation, % at 6.8 µM;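 active means mean percent activation of the reporter above a cutoff set as the average over tested compounds plus their standard deviation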
hcDAF12 conf: confirmation of H. contortus DAF-12 agonists. 3,400 tested, 61% active. HEK293 hcDAF-12 lit1-tk-luc reporter, luminescence; % of Δ7-dafachronic acid response. shares compounds with hcDAF12 agonist. AID 743032. activation, % at 6.8 µM;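 active means mean activation across triplicate tests above the threshold derived from the earlier primary screen, cut at about 5.5% in these data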
A number is an active result; – = inactive; · = no result given. Hits are enriched below; roughly 4.1% of the tested compounds scored in any of these assays.

SMILES | hcDAF12 agonist | ssDAF12 agonist | DAX1 inh-1 | DAX1 inh-2 | hgDAF12 agonist | LXR ag | hcDAF12 conf
C(=CCSc1ccccn1)CSc1ccccn1 | – | – | – | · | – | · | ·
CN(C)CCCNc1c2c(nc3ccccc13)CCC2 | 7.0 | – | – | – | – | – | –
CC(=O)N1C(=O)/C(=C2\SC(=S)N(c3c(C)n(C)n(-c4ccccc4)c3=O)C2=O)c2ccccc21 | 9.3 | 1.2 | – | – | – | – | –
Cc1ccc(Cn2cc(COC(=O)NCCc3c[nH]c4ccccc34)nn2)cc1 | – | – | – | · | – | · | ·
O=[N+]([O-])c1ccc2cn[nH]c2c1 | 8.3 | – | – | – | – | – | –
COc1ccc(C(=O)OCC(=O)c2ccc[nH]2)c(OC)c1 | 6.7 | – | – | – | – | – | –
CC(=O)Nc1ccc(NC(=O)CSc2nnc(-c3n[nH]c4c3CCC4)n2N)cc1 | – | – | – | · | – | · | ·
Cc1oc(-c2ccccc2)nc1C(=O)Nc1nccs1 | 8.7 | – | – | – | – | – | 8.5
CCCCNS(=O)(=O)CC1NCCc2ccccc21 (stereo not drawn) | – | – | – | · | – | · | ·
CSc1ccccc1OCc1cc(C(=O)NC2CCc3ccccc32)no1 (stereo not drawn) | 7.6 | – | – | – | – | – | –
Cc1ccc(NC(=O)C2COc3ccccc3O2)nc1 (stereo not drawn) | 9.5 | – | – | – | 12.3 | – | 9.4
O=C(Oc1ccc([N+](=O)[O-])cc1)O[C@H]1CC[C@@]23CCCN2C(=O)CCC[C@H]3C1 | – | – | · | · | – | · | ·
Cc1nn2c3ccccc3nc2c2ccccc12 | 7.5 | – | – | – | – | – | 7.1
COc1ccc(-n2c(SCC(=O)Nc3ccc(C(N)=O)cc3)nc3c([nH]c4ccccc43)c2=O)cc1OC | 9.7 | 0.9 | – | – | – | – | 8.8
Cn1nc(-c2ccc(Cl)cc2)c2cc(C(=O)NCCCN3CCCC3)sc21 | 9.5 | – | – | – | – | – | 6.5
Cc1sc2c(c1C)CN(CCN1CCOCC1)CN2C(=O)c1ccccc1 | 9.6 | – | – | – | – | – | 6.0
O=C1CCC[C@H]2[C@@H](Cc3ccccc3)[C@@H](O)CC[C@]23CCCN13 | – | – | · | · | – | · | ·
COc1ccc(C(=O)N2CCC[C@H]2C(=O)N2CCC[C@@H]2C(=O)NCc2ccccc2)cc1F | – | – | – | · | – | · | ·
COc1ccccc1N1CN(S(=O)(=O)c2ccc(C)cc2)c2nc3ccccc3nc21 | 9.1 | 0.9 | – | – | 12.8 | – | –
Cc1ccc2c(c1)Sc1c(ccc3ccccc13)N2 | 13.9 | 3.2 | – | 4.8 | 20.8 | – | 8.0
CC(=O)c1c(C)nc(Nc2nc3ccccc3s2)nc1C | 11.3 | 1.6 | – | · | – | – | 13.1
CCOC(=O)CN1C(=O)[C@]2(OCCC=C[C@H]2C)c2c(Br)cccc21 | – | – | – | · | – | · | ·
O=c1c2ccccc2nc2n1CCC2 | – | – | – | – | – | · | ·
Cc1ccc(C2c3[nH]c4ccccc4c3C[C@H]3C(=O)N(c4ccccc4C(=O)N4CCC(C(=O)O)CC4)C(=O)N23)cc1 (stereo partly drawn) | 9.6 | – | – | – | – | – | –
COC(=O)[C@]12C[C@H](CC(=O)N3CCCC3)C(=O)N(Cc3ccc4c(c3)OCO4)C1=C[C@H](C(C)(C)C)O[C@@H]2C | – | – | – | · | – | · | ·
SMILES | hcDAF12 agonist | ssDAF12 agonist | DAX1 inh-1 | DAX1 inh-2 | hgDAF12 agonist | LXR ag | hcDAF12 conf
O=C(CSc1nnc(COc2ccccc2)n1Cc1ccco1)Nc1ccc(OCc2ccccc2)cc1 | – | – | – | · | – | · | ·
CC(C)c1ccc2c(c1)[C@H]1OCC[C@H]1[C@@H](c1cccs1)N2 | 13.8 | – | – | – | – | – | –
CC(C)C[C@H](NC1(C(=O)NC2CCCCC2)CCN(C(=O)OC(C)(C)C)CC1)C(=O)NCCc1c[nH]c2ccccc12 | – | – | · | · | – | · | ·
CNc1ncn(-c2c(C)cccc2C)c(=O)n1 | – | – | – | · | – | · | ·
Cc1cccc(-c2cc3c(N=O)c4ccccc4c-3n[nH]2)c1 | 12.1 | 1.2 | 3.9 | 6.9 | 17.0 | – | 16.6
CN1[C@H](Cc2ccccc2)COc2cccc(N3CCCC3)c2S1(=O)=O | – | – | – | · | – | · | ·
Cc1csc(NC(=O)c2ccc(OCC3CCCO3)cc2)n1 (stereo not drawn) | 6.7 | – | 4.3 | – | 13 | – | –
COc1ccc(-n2c(COc3ccccc3)nnc2SCC(=O)Nc2ccc(OCc3ccccc3)cc2)cc1 | – | – | – | · | – | · | ·
COc1ccccc1CNC(=O)c1ccc(S(=O)(=O)N(C)c2ccccc2)cc1 | – | – | – | – | – | · | ·
CCC(C)[C@H](NC(=O)N1CC(=O)Nc2ccccc21)C(=O)N[C@H](Cc1c[nH]c2ccccc12)C(=O)O (stereo partly drawn) | 8.0 | – | – | – | – | – | –
Cc1[nH]c2ccccc2c1/C=N/Nc1nc(Nc2ccc(F)cc2)nc(N2CCOCC2)n1 | 6.8 | – | – | – | – | – | –
O=c1cc[nH]c2c(Cl)cccc12 | 7.2 | – | – | – | – | – | 5.7
O=C(NNC(=O)c1ccc2c(c1)OCO2)NC1CCCCC1 | – | – | – | – | – | · | ·
COc1ccc2c(C(=O)c3ccc(Cl)cc3)n(CCCC(N)=O)[n+]([O-])c2c1 | 6.9 | – | – | – | – | – | –
O=C(NC(=S)Nc1ccc2c(c1)OCCO2)c1cccc2ccccc12 | – | – | – | – | – | · | ·
CC(CO)(CO)NC(=O)c1ccc(C#Cc2cccc(F)c2)cn1 | – | – | – | · | – | · | ·
O=C(c1ccc(-c2nc3ccccc3s2)o1)N1CCN(c2ccccc2O)CC1 | 6.8 | – | – | – | – | – | –
Cc1ccc(S(=O)(=O)N/N=C\C=C\c2ccccc2)cc1 | 6.7 | – | – | – | – | – | –
Nc1ncnc2c1ncn2Cc1ccccc1 | – | – | – | – | – | · | ·
Cn1c(=O)c2c(nc(SCCN3CCOCC3)n2Cc2ccc(F)cc2)n(C)c1=O | 7.8 | – | – | 4.4 | – | – | 7.5
O=C(O)CCc1nc(-c2cccs2)no1 | – | – | – | – | – | · | ·
COc1cc(NC(=O)C2C3C=CC(C3)C2C(=O)O)ccc1NC(=O)c1ccccc1 (stereo not drawn) | – | – | – | – | – | · | ·
COc1ccc(Br)cc1/C=N/Nc1cccc(C(=O)O)c1 | – | – | – | – | – | · | ·
O=[N+]([O-])c1cccc(C2Nc3cccc4cccc(c34)N2)c1 | – | – | – | – | – | · | ·
Cc1ccc(Nc2nc(N/N=C/c3c[nH]c4ccccc34)nc(N3CCOCC3)n2)cc1 | 7.5 | 1.1 | – | – | – | – | –
Cc1cccc(NC(=O)c2c(O)c3ccccc3n(C)c2=O)c1 | 7.5 | 1.1 | – | – | – | – | 12.3
